In PubChem BioAssay AID1159580 (chemical genetic matrix, 2015):
Screen size: about 5,500 compounds; about 2,000 (36%) were called active. Not shown: some 18% with an inconclusive outcome. Rule as the data show it: active = normalized growth mostly below about 0.91 (no sharp cut-off); inconclusive = no clear call, values can overlap the other calls; inactive = mostly above about 0.92. Some of the results follow.

Experiment: chemical genetic growth profiling, strain panel (AID 1159580);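 also: tested at 20 µM; growth read once vehicle control cultures reached saturation at 30 °C; 1 = growth at the plate median or of vehicle wells; lower values mean less growth of the strain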
Settings: S. cerevisiae deletion strains, growth OD

Measured: normalized growth

CC1(C)CCCC2(C)C3C1[C@@H](O)C2(C)C[C@H]3O (stereo not given in full)
inactive: locus YAL021C, strain ccr4, active compounds read low 1.01 | locus YAL026C, strain drs2, active compounds read low 1.04 | locus YAL030W, strain snc1, active compounds read low 0.993 | locus YBL061C, strain skt5, active compounds read low 1.01 | locus YBR009C, strain hhf1, active compounds read low 1.03 | locus YBR023C, strain chs3, active compounds read low 1.01 | locus YBR171W, strain sec66, active compounds read low 1.04 | locus YBR231C, strain swc5, active compounds read low 1.03 | locus YBR279W, strain paf1, active compounds read low 1.03 | locus YCL011C, strain gbp2, active compounds read low 1.03 | locus YCL016C, strain dcc1, active compounds read low 1 | locus YCL061C, strain MRC1, active compounds read low 1.02 | locus YCL069W, strain vba3, active compounds read low 1.02 | locus YCR088W, strain abp1, active compounds read low 1.03 | locus YDL005C, strain med2, active compounds read low 1.03 | locus YDL040C, strain nat1, active compounds read low 1.01 | locus YDR001C, strain nth1, active compounds read low 1.03 | locus YDR069C, strain doa4, active compounds read low 0.992 | locus YDR137W, strain rgp1, active compounds read low 0.973 | locus YDR159W, strain sac3, active compounds read low 0.991 | locus YDR195W, strain ref2 1.02 | locus YDR297W, strain sur2, active compounds read low 0.985 | locus YDR334W, strain swr1, active compounds read low 1.03 | locus YDR335W, strain msn5, active compounds read low 0.995 | locus YDR392W, strain spt3, active compounds read low 0.941 | locus YEL003W, strain gim4, active compounds read low 1.03 | locus YEL037C, strain rad23, active compounds read low 1.03 | locus YEL061C, strain CIN8 (second series), active compounds read low 1.03 | locus YER015W, strain faa2, active compounds read low 1.03 | locus YER016W, strain bim1, active compounds read low 1.01 | locus YER111C, strain swi4, active compounds read low 1.03 | locus YER155C, strain BEM2 (second series), active compounds read low 1.02 | locus YFR010W, strain ubp6, active compounds read low 1.04 | locus YGL167C, strain pmr1, active compounds read low 1.01 | locus YGL173C, strain kem1, active compounds read low 1.03 | locus YGL227W, strain vid30, active compounds read low 1.03 | locus YGL240W, strain doc1, active compounds read low 1 | locus YGL253W, strain hxk2, active compounds read low 1.03 | locus YHR013C, strain ard1, active compounds read low 1.04 | locus YHR027C, strain rpn1, active compounds read low 0.998 | locus YHR030C, strain SLT2, active compounds read low 0.976 | locus YHR079C, strain IRE1, active compounds read low 0.983 | locus YHR142W, strain chs7, active compounds read low 1.01 | locus YJL092W, strain hpr5, active compounds read low 1.03 | locus YJL095W, strain BCK1 (second series), active compounds read low 0.988 | locus YJL095W, strain BCK1, active compounds read low 1 | locus YJL115W, strain asf1, active compounds read low 1.03 | locus YJL129C, strain trk1, active compounds read low 1.05 | locus YJL154C, strain vps35, active compounds read low 1.02 | locus YJL164C, strain tpk1, active compounds read low 1.01 | locus YJL166W, strain qcr8, active compounds read low 1.04 | locus YJL187C, strain SWE1, active compounds read low 0.985 | locus YJR066W, strain TOR1, active compounds read low 0.923 | locus YKL160W, strain elf1, active compounds read low 0.986 | locus YKR026C, strain gcn3, active compounds read low 1.02 | locus YKR091W, strain srl3, active compounds read low 1.02 | locus YLL001W, strain dnm1, active compounds read low 0.994 | locus YLL026W, active compounds read low 1.01 | locus YLL041C, strain sdh2, active compounds read low 0.995 | locus YLR027C, strain aat2, active compounds read low 1 | locus YLR113W, strain HOG1, active compounds read low 1.05 | locus YLR221C, strain rsa3, active compounds read low 1.02 | locus YLR258W, strain gsy2, active compounds read low 1.01 | locus YLR262C, strain YPT6 (second series), active compounds read low 1.04 | locus YLR320W, strain mms22, active compounds read low 1.07 | locus YLR342W, strain FKS1, active compounds read low 1.02 | locus YLR357W, strain rsc2, active compounds read low 1.04 | locus YLR370C, strain arc18, active compounds read low 1.01 | locus YLR384C, strain iki3, active compounds read low 1.02 | locus YML120C, strain ndi1, active compounds read low 1.01 | locus YMR058W, strain fet3, active compounds read low 1.03 | locus YMR125W, strain sto1, active compounds read low 1.04 | locus YMR129W, active compounds read low 1.03 | locus YMR205C, strain PFK2, active compounds read low 1.01 | locus YMR231W, strain pep5, active compounds read low 1.03 | locus YNL071W, strain lat1, active compounds read low 1.02 | locus YNL183C, strain NPR1, active compounds read low 0.963 | locus YNL209W, strain ssb2, active compounds read low 0.997 | locus YNL248C, strain rpa49, active compounds read low 0.996 | locus YNL322C, strain KRE1 (second series), active compounds read low 1.01 | locus YNR049C, strain mso1, active compounds read low 0.993 | locus YOR001W, strain rrp6, active compounds read low 1 | locus YOR070C, strain gyp1, active compounds read low 1 | locus YOR080W, strain dia2, active compounds read low 1.01 | locus YOR083W, strain WHI5, active compounds read low 0.999 | locus YOR106W, strain vam3, active compounds read low 0.985 | locus YOR231W, strain MKK1, active compounds read low 0.977 | locus YOR265W, strain rbl2, active compounds read low 1 | locus YOR270C, strain vph1, active compounds read low 1.08 | locus YOR290C, strain snf2, active compounds read low 0.985 | locus YPL051W, strain arl3, active compounds read low 1 | locus YPL078C, strain atp4, active compounds read low 1.01 | locus YPL106C, strain sse1, active compounds read low 1.06 | locus YPL240C, strain hsp82, active compounds read low 0.987 | locus YPL256C, strain CLN2, active compounds read low 1
